Measured values as given in PubChem BioAssay AID1347076 (National Center for Advancing Translational Sciences (NCATS), 2019).
The whole screen tested about 400,000 compounds, of which about 13,000 (3.2%) were called active. Roughly 18% stayed inconclusive and do not appear here. The entries come from a sample that favours actives as a whole. Unmarked numbers belong to inactive results. Calls come from the whole dose curve; as a rule, active = well fitted cell-killing curve with a large enough effect; inconclusive = small, poorly fitted or top-dose-only effect, or effect the other way; inactive = flat fitted curve, though single readings scatter.

Assay: qHTS assay for MDR1-selective chemotherapeutics: Primary screen using the drug-selected MDR subline cells KB-V1; note: nearly all actives have a fitted effect of over 60% in size
Settings: KB-V1 MDR cells viability, CellTiter-Glo, 72 h; series mostly up to 46.1 µM; activity change, negative = cytotoxicity: at the top concentration
In short: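 KB-V1 cells (P-gp-expressing MDR subline of KB-3-1) in phenol-red-free DMEM with 10% FBS were exposed to library compounds over a concentration series for 72 h at 37 degrees C. Viability read by CellTiter-Glo luminescence; concentration-effect curves fitted after normalization.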
% is set by controls: 0 for no effect and ±100 for the full control effect; potency is the fitted concentration of half-maximal effect.

Row | Structure (SMILES) | activity change, negative = cytotoxicity [%] | Potency
1 | COc1cccc(CNC(=O)Cc2csc3nc(-c4ccccc4)cn23)c1 | 2.91 | –
2 | CN(C)CCNC(=O)c1ccc(-c2cn3c(-c4ccc(Oc5ccccc5)cc4)cnc3cn2)cc1 | 0.255 | –
3 | Cc1ccc(S(=O)(=O)/N=C2\C=C(NS(=O)(=O)c3ccc(C)cc3)C(=O)c3ccccc32)cc1 | -17 | –
4 | COc1cc(Cl)c(C)cc1NC(=O)CSc1nnc(-c2ccco2)n1CC(C)C | – | 4.11 µM (active)
5 | Cc1ccc(S(=O)(=O)Cc2cc(-c3ccc(Cl)cc3)no2)cc1 | -17.3 | –
6 | C[C@@H]1CN([C@H](C)CO)S(=O)(=O)c2ccc(C#CC3CCCCC3)cc2O[C@H]1CN(C)C(=O)Cc1ccncc1 | 0 | –
7 | Cc1ccc(C(=O)NC(C)C(c2cccs2)N2CCOCC2)cc1C (configuration not stated) | -8.87 | –
8 | Cc1ccc(N(Cc2ccc(C(=O)Nc3ccccc3C(=O)NCc3ccco3)cc2)S(C)(=O)=O)cc1C | – | 2.06 µM (active)
9 | CCOC(=O)c1c(C)[nH]c(C)c1S(=O)(=O)N1CCCC(C(=O)NCc2ccccc2Cl)C1 (configuration not stated) | 27.7 | –
10 | CCN(CC(=O)Nc1ccccc1OC)C(=O)CC1CC2CCC1C2 (configuration not stated) | – | 16.4 µM (active)
11 | O=S1(=O)CC(N2CCN(Cc3ccccc3F)CC2)CN1Cc1cn(Cc2ccccc2)nn1 (configuration not stated) | 3.29 | –
12 | COc1ccc(Nc2cc(C)nc(-n3nc(C)cc3C)n2)cc1 | – | 0.231 µM (active)
13 | CN1CCn2cnc(C(=O)NCC(=O)OC(C)(C)C)c2C1=O | 15.1 | –
14 | COC(=O)C[C@H]1C=C[C@@H](NS(=O)(=O)c2ccc(C)cc2)[C@@H](CO)O1 | 6.54 | –
15 | Cc1ccc(OCC(=O)NC(C)c2ccccc2)cc1C (configuration not stated) | 17.2 | –
16 | CNC(=S)N/N=C/c1cn(Cc2ccc(C)cc2)c2ccccc12 | – | 16.4 µM (active)
17 | Cc1ccnc(SCCn2c(N(C)Cc3ccccc3)nc3c2c(=O)n(C)c(=O)n3C)n1 | -0.969 | –
18 | Clc1cccc[n+]1CCCC[n+]1ccccc1Cl | -0.735 | –
19 | COc1cc(C(=O)N(Cc2ccc(C(C)C)cc2)C2CCS(=O)(=O)C2)cc(OC)c1OC (configuration not stated) | -15.3 | –
20 | COc1ccccc1CNC(=O)c1cc(=O)c2ccccc2o1 | 11.7 | –
21 | COc1ccc(C(=O)c2oc3ccc(Br)cc3c2NC(C)=O)cc1 | -12.6 | –
22 | O=[N+]([O-])c1ccc(C(S(=O)(=O)Cc2ccccc2)S(=O)(=O)Cc2ccccc2)cc1 | -7.5 | –
23 | CC1(C(=O)NCC2CCOCC2)Cc2c(-c3cccc(C(N)=O)c3)ccnc2O1 (configuration not stated) | 3.72 | –
24 | Cn1c(=N)n(CC(O)c2ccccc2)c2ccccc21 (configuration not stated) | 0.812 | –
25 | COc1cccc(NC(=O)CN(C)C(=O)Cc2ccc(Cl)cc2Cl)c1 | -6.54 | –
26 | COC(=O)c1ccc2nc(-c3ccc(OC)c(OC)c3)c(Cc3ccccc3)n2c1 | -3.03 | –
27 | CC(OC(=O)c1ccc([N+](=O)[O-])cc1)C(=O)NCC1CCCCC1 (configuration not stated) | 1.1 | –
